Reference: PubChem BioAssay (EPA / NIEHS)
Activity calls are given as the source filed them. How the source made its calls: active means hit-call score of the fitted dose curve at least 0.9, where 1 is the maximum; inactive means score below 0.9.

Experiment: ATG_TAL_CIS: Attagene CIS-FACTORIAL HepG2 Assay for human TAL Basal Promoter (AID 2282966)
Details: HepG2 Attagene cis-factorial TAL promoter reporter; actives raise or lower the signal
Procedure: ATG_CIS is a cell-based, multiplexed-readout assay that uses HepG2, a human liver cell line, with measurements taken at 24 hours after chemical dosing in a 24-well plate.ATG_TAL_CIS is one of 52 assay component(s) measured or calculated from the ATG_CIS assay. It is designed to make measurements of mRNA induction, a form of inducible reporter, as detected with fluorescence intensity signals by Reverse transcription polymerase chain reaction (RT-PCR) and Capillary electrophoresis technology.Data from the assay component ATG_TAL_CIS was analyzed into 1 assay endpoint. This assay endpoint, ATG_TAL_CIS, was analyzed with bidirectional fitting relative to DMSO as the negative control and baseline of activity. Using a type of inducible reporter, measures of mRNA for gain or loss-of-signal activity can be used to understand the background control at the transcription factor-level as they relate to the gene . Furthermore, this assay endpoint can be referred to as a secondary readout, because this assay has produced multiple assay endpoints where this one serves a background control function. To generalize the intended target to other relatable targets, this assay endpoint is annotated to the background measurement intended target family, where the subfamily is internal marker.
Human liver HepG2 cells are transiently transfected with multiple reporter transcription units (MRTUs) in 6-well plates using FuGene 6 reagent (Roche; 3 ml FuGene/1 mg DNA). The MRTU constructs are regulated by a cis-regulating element (promoter). […] A major difference between the CIS and TRANS system is that in CIS activities of endogenous TFs are measured, whereas the TRANS assay evaluates changes in activities of exogenous, chimeric NR-Gal4 proteins. […] At the end of 24 hour incubation, total RNA was isolated using TriZol reagent (Invitrogen). The isolated RNA is then reverse-transcribed using oligo(dT) primer and Mo-MLV reverse transcriptase (Invitrogen) with DNAse I (Ambion) treatment for 30 min. The one-tenth of the produced cDNA was amplified by PCR using Taq DNA polymerase (Invitrogen) and two reporter sequence-specific primers. The PCR products were fluorescently labeled by primer extension with 6-arboxyfluorescein (6-FAM) 5'-labeled reporter sequence-specific primer (2 min at 95 C, 20 s at 68 C and 10 min at 72 C) and these products were digested with 5U of HpaI (New England Biolabs) for 2h at 37 C. The fragments were purified using Qiaquick PCR columns (Qiagen), analyzed on an ABI 3130xL genetic analyzer (Applied Biosystems) with peak positions identified by using a set of X-rhodamine (ROX)-labeled MapMarker1000 molecular weight standards (BioVentures). The raw capillary electrophoresis data was processed using Attagraph software (Attagene).

outcome, inactive:
NCC1CCCC(CN)C1 (stereo not given)
CCCCCCC(C)Nc1ccc(Nc2ccccc2)cc1 (stereo not given)
Cc1ncc([N+](=O)[O-])n1CCO
O=C(Nc1ccc2c(O)c(N=Nc3ccc(N=Nc4ccc(S(=O)(=O)O)cc4)cc3)c(S(=O)(=O)O)cc2c1)c1ccccc1
Oc1ccc2cc(SSc3ccc4cc(O)ccc4c3)ccc2c1
C=CCCCCCCCCCC
CCCCCCCCCCCCN1CCCCCC1=O
CCC(C)S (stereo not given)
CN(C)c1cccc(O)c1
Cc1ccc(N)c(S(=O)(=O)O)c1
CCCOC(=O)c1c(Cl)c(Cl)c(Cl)c(Cl)c1C(=O)OCCC
CC(=O)O[C@@H]1C[C@@H]2CC[C@@]1(C)C2(C)C
COC(C)(C)CCCC(C)CC=O (stereo not given)
CC(C)CCCCCCCCCCCCCCC(=O)O
CS(=O)(=O)c1ccc(Cl)cc1
CC(=O)O[C@H]1C[C@@H]2CC[C@@]1(C)C2(C)C
O=C(O)COCC(=O)O
C=Cc1ccc(C(C)(C)C)cc1
OC[C@H]1O[C@@H]2O[C@H]3[C@H](O)[C@@H](O)[C@@H](O[C@H]4[C@H](O)[C@@H](O)[C@@H](O[C@H]5[C@H](O)[C@@H](O)[C@@H](O[C@H]6[C@H](O)[C@@H](O)[C@@H](O[C@H]7[C@H](O)[C@@H](O)[C@@H](O[C@H]8[C@H](O)[C@@H](O)[C@@H](O[C@H]9[C@H](O)[C@@H](O)[C@@H](O[C@H]1[C@H](O)[C@H]2O)O[C@@H]9CO)O[C@@H]8CO)O[C@@H]7CO)O[C@@H]6CO)O[C@@H]5CO)O[C@@H]4CO)O[C@@H]3CO
NCCNc1cccc2ccccc12
Nc1ccc(Cl)c([N+](=O)[O-])c1
O=C(O)CNc1ccccc1
CCCCC(CC)C(=O)OC(C)C (stereo not given)
Cc1ccc(-c2ccccc2)cc1
ON=C1CCCCC1
COc1ccc(CCC(C)=O)cc1
O=C(O)c1cc(C(=O)O)cc([N+](=O)[O-])c1
CCCSc1ccc2nc(NC(=O)OC)[nH]c2c1
Cc1cc(C)nc(NS(=O)(=O)c2ccc(N)cc2)n1
CCCCCCCCN1CCCC1=O
C1CCCCC1
C=C(C)C(=O)OCCOCCOCCOC(=O)C(=C)C
CCCCC(CC)COC(=O)c1ccc(O)cc1 (stereo not given)
OC[C@H]1O[C@@H](Oc2ccc(O)cc2)[C@H](O)[C@@H](O)[C@@H]1O
CCCC(=O)OC(C)(C)Cc1ccccc1
Cc1c(Cl)cccc1[N+](=O)[O-]
CCC(=O)O[C@@H]1C[C@H]2CC[C@]1(C)C2(C)C
N[C@@H](Cc1cc(I)c(Oc2cc(I)c(O)c(I)c2)c(I)c1)C(=O)O
C1CCOC1
CC1(C)C2=CCCC(C)(C)[C@]23CC[C@H]1C3
